# Experimental data from article PMC5540273 (PLoS ONE, 2017).
# Columns and labels:
# Conditions in all cases: concentration: 1 μM, replicates: in singlicate; n = 1
# VPS34 = tested on: T1, VPS34
# T1 construct: gene PIK3C3
# VRK2 = tested on: VRK2
# WEE1 = tested on: WEE1
# WEE2 = tested on: WEE2
# WNK1 = tested on: WNK1
# WNK2 = tested on: WNK2
# WNK3 = tested on: WNK3
# WNK4 = tested on: WNK4
# YANK1 = tested on: T2, YANK1
# T2 construct: gene STK32A
# YANK2 = tested on: T3, YANK2
# T3 construct: gene STK32B
# YANK3 = tested on: T4, YANK3
# T4 construct: gene STK32C
# YES = tested on: T5, YES
# T5 construct: gene YES1
# YSK1 = tested on: T6, YSK1
# T6 construct: gene STK25
# YSK4 = tested on: T7, YSK4
# T7 construct: gene MAP3K19
# ZAK = tested on: ZAK
# ZAP70 = tested on: ZAP70
# p38-alpha = tested on: T8, p38-alpha
# T8 construct: gene MAPK14
# p38-beta = tested on: T9, p38-beta
# T9 construct: gene MAPK11
# p38-delta = tested on: p38-delta
# p38-gamma = tested on: T10, p38-gamma
# T10 construct: gene MAPK12
# 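Further: KINOMEscan kinase panel screen.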
Compound,%Inh (VPS34) [%],%Inh (VRK2) [%],%Inh (WEE1) [%],%Inh (WEE2) [%],%Inh (WNK1) [%],%Inh (WNK2) [%],%Inh (WNK3) [%],%Inh (WNK4) [%],%Inh (YANK1) [%],%Inh (YANK2) [%],%Inh (YANK3) [%],%Inh (YES) [%],%Inh (YSK1) [%],%Inh (YSK4) [%],%Inh (ZAK) [%],%Inh (ZAP70) [%],%Inh (p38-alpha) [%],%Inh (p38-beta) [%],%Inh (p38-delta) [%],%Inh (p38-gamma) [%]
O=C(NCCCN1CCOCC1)c1cccc(Nc2nccc(Nc3ccc(Oc4ccccc4)cc3)n2)c1 [GW663929],0,17,31,0,11,14,33,0,0,0,1,84,22,26,47,6,11,0,18,0
COc1cc(Nc2nccc(N3CCC(NC(=O)c4cccc(NC(C)=O)c4)C3)n2)cc(OC)c1OC (stereo not drawn) [GSK1379754],35,0,4,1,6,0,14,0,0,0,0,18,3,19,0,0,0,0,0,0
O=C1NC(=O)C(N2CCc3ccccc32)=C1c1cccc(Cl)c1 [SB-408010],0,0,0,4,0,14,0,89,0,19,17,0,0,0,14,29,7,7,15,0
N#Cc1ccc(-c2cc(-c3c[nH]nc3-c3ccccn3)ccn2)cc1 [GW693028],0,13,2,0,7,15,30,30,15,7,6,13,0,33,15,0,30,0,22,0
COc1cc2c(cc1OC[C@@H](O)CO)ncc1c3ccc(C#N)cc3[nH]c21,0,9,0,0,1,0,2,0,19,0,0,0,0,90,1,0,5,15,0,18
Cc1nnc(-c2ccc3ncc(-c4ccc(S(C)=O)cc4)n3c2)o1 (stereo not drawn),27,0,0,13,0,1,0,7,0,0,5,0,0,3,0,0,9,1,7,10
O=C(NCCNc1ccnc(Nc2ccc(F)cc2)n1)c1cc2ccccc2s1 [GSK1379874],16,0,38,5,0,0,16,39,0,0,8,3,0,35,100,6,20,0,40,0
Cc1ccc(NC(=O)c2ccnc(N3CCN(C)CC3)c2)cc1-c1ccc(C(=O)NCC2CC2)cc1 [GW775604],0,17,0,0,0,0,0,0,0,1,0,0,19,0,0,0,32,35,10,0
COc1ccc(Nc2nccc(N3CCC(NC(=O)Nc4cc(C)ccc4C)C3)n2)cc1 (stereo not drawn) [GSK1379741],0,0,14,0,7,59,18,40,0,0,8,13,0,19,5,0,0,0,47,0
COc1cc2ncn(-c3cc(OCc4sccc4Cl)c(C(N)=O)s3)c2cc1OC [GSK448459],60,5,4,5,19,45,60,31,11,0,0,6,0,89,0,0,0,0,23,0
O=C(c1ccc(-c2cc(-c3c[nH]nc3-c3ccccn3)ccn2)cc1)N1CCOCC1 [GW812171],9,23,0,0,2,9,4,0,0,63,0,0,0,0,29,0,20,8,0,0
Cn1ccc2ncnc(Oc3ccc(NC(=O)Nc4ccncc4)c(Cl)c3)c21,0,0,0,0,0,0,0,0,0,5,9,0,3,0,0,7,0,18,4,8
CCc1ccnc(/C=C/c2n[nH]c3cc(Sc4ccccc4C(=O)NC)ccc23)c1,6,13,0,0,0,39,0,0,0,0,0,4,0,60,37,20,0,0,7,7
Fc1ccc(-c2ncn(CCCN3CCOCC3)c2-c2cccnc2)cc1 [SB-211743],0,20,0,0,8,0,0,0,0,0,0,0,0,22,0,0,0,0,0,48
CN1c2ccc(CNc3ccc(F)cc3)cc2-c2c(cnn2C)S1(=O)=O,0,0,2,0,0,0,1,0,0,0,0,0,0,0,0,0,0,0,0,14
NS(=O)(=O)c1cccc(-c2ccc3ncc(N4CCOCC4)nc3c2)c1 [GSK1535721],87,8,5,8,0,0,24,16,2,3,1,7,15,89,3,0,9,0,21,0
[2H]C([2H])(c1cccc(C(F)(F)F)c1C)n1ccn2c(=O)nc(N3CCOCC3)cc12 [GSK2336394],0,0,9,10,7,0,28,36,11,0,0,7,0,26,4,24,0,0,46,0
COC(=O)Nc1nc2cc(Oc3ccc(NC(=O)Nc4cc(F)ccc4F)cc3)ccc2[nH]1.Cl [GW701424],0,30,1,9,12,0,48,58,0,0,0,11,13,53,98.8,71,37,0,29,13
CC(C)Oc1ccc2c(-c3ccnc(Nc4ccc(N5CCN(C)CC5)cc4)n3)cnn2n1 [GW696155],96,8,30,0,12,42,52,31,0,0,0,54,71,99.8,0,65,17,0,72,62
C[C@@H](Oc1cc(-n2cnc3ccc(NC(=O)NC(C)(C)C)cc32)sc1C(N)=O)c1ccccc1Cl [GSK346294],0,5,5,12,14,25,33,0,0,0,12,3,0,3,0,6,32,0,30,2
CCn1cnc2c(N)ncnc21 [GW345098],1,0,2,14,0,0,0,0,0,0,0,21,0,5,12,3,5,4,0,49
